# Laboratory results reported in ChEMBL document CHEMBL3988442, “University of Dundee, Small-Polar-MMV Screening Library” (2021).
# Hit rate of the full screen: of about 69,000 compounds, about 950 (1.4%) showed an effect of 50% or more. The list comes from a sample in which strong results are over-represented; it also holds similar structures and randomly drawn compounds.
# Test system: Mycobacterium tuberculosis
# Assay: Cornell M. t heat shock assay; further: in the data most compounds retested in dose-response had high values
# Type: functional, organism-based
# Set-up: dose or concentration left out as unconfirmed
row,Compound,Percent Effect [%]
1,Cc1noc([C@@H]2CC[C@@H]3[C@@H](CCN3S(=O)(=O)c3ccccc3)O2)n1,-26.97
2,CC(c1cccc(F)c1)N1CCN(Cc2nccn2C)CC1 (stereo not drawn),-12.42
3,COc1cc(C(=O)NS(=O)(=O)c2cccc(C#N)c2)cc(Cl)c1OC,-1.963
4,O=C(O)C(F)(F)F.O=C(c1cnccn1)N1CCCC2(CCN(c3ccccn3)C2)C1 (stereo not drawn),-26.38
5,Cl.Oc1cc(C2CCNCC2)nc(-c2ccsc2)n1,-3.533
6,O=C(O)C(F)(F)F.O=C(O)C(F)(F)F.c1cc(CN2C[C@@H]3OCCN(CC4CCCO4)[C@@H]3C2)cs1 (stereo partly drawn),-21.3
7,O=C(O)C(F)(F)F.O=C(c1ccco1)N1CC2(CCNCC2)c2cc(Cl)ccc21,-24.85
8,O=C(NC[C@]12COC[C@H]1CN(Cc1ccco1)C2)c1ccccc1.O=C(O)C(F)(F)F,-18.08
9,COCC1N(C(=O)c2ccco2)[C@H]2CC[C@]1(O)CC2 (stereo partly drawn),16.02
10,Cn1cnc2c1CCN(Cc1csc(-c3ccccc3)n1)C2,-8.138
11,CCOCCCn1c(NC(=O)c2ccnc(C)n2)nc2ccccc21,94.99
12,FC1(F)CCN(Cc2ccncc2)CC12CCN(c1cccnc1)C2.O=C(O)C(F)(F)F.O=C(O)C(F)(F)F.O=C(O)C(F)(F)F (stereo not drawn),-5.593
13,Cl.NC1CCc2nc(-c3cccnc3)nc(Nc3ccc(F)cc3)c2C1 (stereo not drawn),99.91
14,CCN1CCN(C)C(=O)C12CCN(C(=O)Cc1ccccn1)CC2.O=C(O)C(F)(F)F,3.493
15,Cc1cc(C)nc(N2CCCC(c3cccc(-n4ccnc4)n3)C2)n1 (stereo not drawn),68.58
16,Cc1cnn(CCNCc2csc(-c3ccco3)n2)c1,52.61
17,O=C(NCCc1c[nH]c2ccccc12)C1(n2cnnn2)CCCCC1,102.3
18,CN1CCC(CNC(=O)c2ccc(O)nc2)c2ccccc21 (stereo not drawn),10.05
19,Cl.O=C(NC1CCCC1)c1ccnc(C2CCNCC2)c1,-6.855
20,O=C(NC1CC1)[C@H]1C[C@@H]2CCN(CCc3ccccc3)C[C@H]2O1.O=C(O)C(F)(F)F,-1.701
21,c1cnnc(N2CCCC2CNCc2nc3ccccc3o2)c1 (stereo not drawn),103.1

row,Compound,Percent Effect [%]
1,CNC(=O)[C@H]1C[C@@H]2CN(Cc3ccc(OC)cc3)C[C@H]1O2.O=C(O)C(F)(F)F,15.08
2,Cc1nn(C)cc1-c1cncn1CCc1ccc2c(c1)OCCO2.Cl,-2.438
3,CNc1cc(C)nc(NCc2cc(C)cc3c(C)c(C)[nH]c23)n1,35.24
4,CN(C)CCN1CCO[C@H]2CN(C(=O)c3ccsc3)C[C@H]21.O=C(O)C(F)(F)F.O=C(O)C(F)(F)F,25.92
5,O=C(CCc1ccccc1Cl)NS(=O)(=O)c1ccc2c(c1)OCCO2,62.1
6,O=C1CCCN1Cc1nnc2n1CCCN(C(=O)c1ccc[nH]1)C2,27.49
7,Cc1ccc(Cl)cc1N1CCC(CNC(=O)CC(F)(F)F)C1 (stereo not drawn),28.09
8,Nc1nc(CN2CCCCC2Cn2cncn2)nc2ccccc12 (stereo not drawn),-45.18
9,CNc1cncc(C2CCCN2Cc2ccnc(C)n2)n1 (stereo not drawn),-20.32
10,CC[C@@H]1N(Cc2cccnc2)CCC[C@]12CCC(=O)N2C.O=C(O)C(F)(F)F.O=C(O)C(F)(F)F,-6.56
11,CC(c1cccc(-c2ncc(C#N)c(N)n2)c1)N(C)C (stereo not drawn),-10.92
12,CCC(C)N1Cc2c(C(=O)N3CCOCC3)nn(C)c2C1.O=C(O)C(F)(F)F (stereo not drawn),-5.344
13,COc1ncc(-c2ccc(O)cc2)c(OC)n1,-3.595
14,O=C(O)C(F)(F)F.O[C@@H]1CCN(CC2CC2)[C@H]1Cc1ccccc1,-16.02
15,CC(NC(=O)Nc1nccs1)C(=O)NC1CCCC1 (stereo not drawn),1.171
16,Cc1ccc(N2CCO[C@H]3CN(Cc4nccs4)C[C@H]32)nn1.O=C(O)C(F)(F)F.O=C(O)C(F)(F)F,-20.26
17,O=C(O)CCC(=O)N1CCC(c2noc3cc(F)ccc23)CC1,69.92
18,CCN(Cc1c(F)cccc1Cl)c1cc(C2CCNCC2)nc(C)n1,69.57
19,CCCNc1cc(-c2c[nH]nc2C2CCN(C(=O)C3CCC3)C2)ccn1 (stereo not drawn),-8.816
20,c1ccc2sc(N3CCN(c4ncnc5c4CCC5)CC3)nc2c1,-9.42
21,Cc1nc(CN2CCc3ncnc(C)c3CC2)cs1.O=C(O)C(F)(F)F,2.444

row,Compound,Percent Effect [%]
1,Cc1ccc(CNC(c2ccccc2)c2nccn2C)cc1C (stereo not drawn),103.6
2,CCS(=O)(=O)N1CC(=O)N(Cc2ccccc2OC)CC(O)C1 (stereo not drawn),62.67
3,Cc1cc(N(C)CCN(C)C)n2nc(C)cc2n1,-8.3
4,CC(C)N(C)Cc1cnc2n1CCN(S(=O)(=O)c1ccccc1)C2.O=C(O)C(F)(F)F,-26.7
5,O=C(Nc1ccc(F)cc1)C1CSCN1 (stereo not drawn),55.12
6,CCc1ccsc1C(=O)N1CCN(CC(O)CC)CC1 (stereo not drawn),21.24
7,CC[C@@H]1N(Cc2ccoc2)CCC[C@]12CCC(=O)N2CCOC.O=C(O)C(F)(F)F,-21.47
8,O=C(Nc1nccs1)c1csc(NC2CCCC2)n1,106.3
9,Cc1nc(CNCC2Cn3nncc3CO2)cs1.O=C(O)C(F)(F)F (stereo not drawn),3.892
10,CC1=N[C@@]2(CC[C@@H]3CN(Cc4ccc(C)cc4)C[C@@H]32)C(=O)N1CC1CC1.O=C(O)C(F)(F)F,0.8614
11,COc1nccnc1-c1cccc(-c2ccn(CC3COCCO3)n2)c1 (stereo not drawn),-10.15
12,Cc1cc(=O)n(CC(=O)NC(C)C)c(Nc2ccc(F)c(C)c2)n1,-7.671
13,CN(Cc1ccco1)[C@@H]1CN(Cc2ccco2)[C@@H]2CCCO[C@H]12.O=C(O)C(F)(F)F.O=C(O)C(F)(F)F,13.61
14,COc1cc(CN2CCCC2)ccc1OC12CCCN(CC1)C2 (stereo not drawn),-26.73
15,CC(C)c1ccc(C(CN)N2CCc3sccc3C2)cc1 (stereo not drawn),92.4
16,CC(C)C(=O)N1CCC(n2nc(-c3ccco3)ccc2=O)CC1,1.271
17,Cc1ccc(CN2CCn3c(CN4CCN(C)CC4)cnc3C2C)s1.O=C(O)C(F)(F)F.O=C(O)C(F)(F)F.O=C(O)C(F)(F)F (stereo not drawn),-29.44
18,CN(Cc1ccccc1)C(=O)CS(=O)(=O)Cc1ccc(Cl)c(Cl)c1,47.42
19,CC(C)n1nc(CN2CCOCC2)c2c1CN(C(=O)c1ccno1)C2.O=C(O)C(F)(F)F,17.65
20,CCN(Cc1nc(COC)no1)C(=O)CCn1c(C)cc2ccccc21,35.71
21,CN1CCN(C(=O)c2cnsn2)c2ccc(F)cc21,82.14
